{
  "source": "PubChem BioAssay (EPA / NIEHS)",
  "note": "Where “and” joins values, the source holds several entries; their conditions need not be identical. Equal values may be shown once. Calls of active or inactive are those of the source. Rule for the calls: active = hit-call score of the fitted dose curve at least 0.9, where 1 is the maximum; inactive = score below 0.9.",
  "data": [
    {"read-out": "Vascular cell adhesion molecule 1 (VCAM1), VCAM1 (gene 7412)", "test": "BSK_MyoF_VCAM1: BioMAP Diversity Plus: MyoF Assay for Vascular cell adhesion molecule 1 (VCAM1) Biomarker Activity (AID 2284231)", "details": "primary human lung fibroblasts", "description": "BSK_MyoF is a cell-based, multiplexed-readout assay that uses lung fibroblasts, […], with measurements taken at 24 hours after chemical dosing in a microplate: 96-well plate.BSK_MyoF_VCAM1 is an assay component measured in the BSK_MyoF assay. It measures VCAM-1 antibody related to regulation of gene expression using ELISA technology.Data from the assay component BSK_MyoF_VCAM1 was analyzed at the endpoint, BSK_MyoF_VCAM1, in the positive analysis fitting direction relative to DMSO as the negative control and baseline of activity. Using a type of binding reporter, gain or loss-of-signal activity can be used to understand protein changes. To generalize the intended target to other relatable targets, this assay endpoint is annotated to the 'cell adhesion molecules' intended target family, where the subfamily is 'Immunoglobulin CAM'.\nThe levels of cell surface (or secreted, indicated by the prefix \"s\") biomarker endpoints were measured by ELISA. Overt cytotoxicity to cells in confluent adherent cultures (all systems other than the BT system) was assessed by measuring total protein levels using sulforhodamine B (SRB) staining in parallel cultures at the time of biomarker measurements, indicated as SRB endpoints. For proliferation assays for adherent cell types, individual cell types are cultured at sub-confluence and relative cell numbers quantified by SRB staining at time points optimized for each system (48 h: 3C and CASM3C systems; 72 h: BT and HDF3CGF systems; 96 h: SAg system). SRB was performed by staining cells with 0.1% SRB after fixation with 10% TCA and reading wells at 560 nm.Viability and proliferation of PBMC (T cells) was quantified by Alamar Blue reduction for the SAg and BT systems. For PBMC viability (referred to as PBMC Cytotoxicity within the assay endpoint names), cells were plated (75,000/well in a 96-well plate) and then chemical samples added for 1 h before addition of activators, SEB and TSST-1 (20 ng/mL final concentration each). Cells were incubated for 90 h. Then, Alamar Blue (20 uL/well) (Invitrogen, Cat DAL1100) was added for 6 h, and the plates were read with a fluorescence microplate reader at 546/580 nm (excitation/emission). For PBMC proliferation, cells were plated and activated as above but incubated for only 16 h prior to addition of Alamar Blue. Plates were read after 6 h.", "values": [
      {"smiles": "CC[N+](CC)(CC(=O)Nc1c(C)cccc1C)Cc1ccccc1", "outcome": "inactive"},
      {"smiles": "O=C(C(=O)c1ccccc1)c1ccccc1", "outcome": "inactive"},
      {"smiles": "OC(C(F)(F)F)(C(F)(F)F)C(O)(C(F)(F)F)C(F)(F)F", "AC50": "45.7 µM (active) and 41.7 µM (active)"},
      {"smiles": "CCCCCCCCCCC1CO1", "note": "(stereo not given)", "AC50": "30.7 µM (active)"},
      {"smiles": "Sc1nc2ccccc2s1", "outcome": "inactive"},
      {"smiles": "CCCCCCCCCC/C=C/C1CC(=O)OC1=O", "note": "(stereo not given)", "outcome": "inactive"},
      {"smiles": "COC(=O)/C=C\\C(=O)OC", "outcome": "inactive"},
      {"smiles": "Cc1cccnc1", "outcome": "inactive"},
      {"smiles": "CN(C)CCC(c1ccc(Cl)cc1)c1ccccn1", "note": "(stereo not given)", "outcome": "inactive"},
      {"smiles": "CCCCCCC(O)CCCCCCCCCCC(=O)OC", "note": "(stereo not given)", "outcome": "inactive"},
      {"smiles": "CN(C)c1ccc(C(c2ccccc2)c2ccc(N(C)C)cc2)cc1", "outcome": "inactive"},
      {"smiles": "CC(C)CC(=O)CC(C)CC(C)C", "note": "(stereo not given)", "outcome": "inactive"},
      {"smiles": "Cc1cc(-n2nc3ccc(Cl)cc3n2)c(O)c(C(C)(C)C)c1", "outcome": "inactive"},
      {"smiles": "CCCCCCCCCCCCCCCCCC[N+](C)(C)C", "AC50": "3.33 µM (active)"},
      {"smiles": "Oc1cccc2ccccc12", "outcome": "inactive"}
    ]}
  ]
}
